Screen size: about 2,300 compounds; about 350 (15%) were called active. The rule behind the calls is not given here. These entries were drawn from the full list. Measured potencies and affinities stand elsewhere.

A short description of the test: HepG2 cell cytotoxicity, dose response, cytotoxicity control for non-replicating M. tuberculosis project (AID 489018).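 Note: HepG2 human liver cells.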 To be noted: series mostly up to 20 µM.
Consider `COc1ccc(C2(O)CCN(CCCCOc3ccccc3)CC2)cc1`, for which the compound was called inactive.
With `Clc1cccc(OCCN2CCN(CCOc3cccc(Cl)c3)CC2)c1`, the compound was classed as inactive.
As for `OCC1(CCOc2ccccc2)CCN(Cc2cc(Cl)ccc2O)CC1`, the entry is “inactive”.
`CC(C)Cn1c(N)c(C(=O)COC(=O)c2cnc(Cl)c(Cl)c2)c(=O)n(C)c1=O`: the compound was classed as inactive.
As for `O=C(Oc1cccnc1)c1ccc(Cl)c(Cl)c1`, the entry is “inactive”.
Then `CC(=O)c1ccc(-n2cc(-c3ccc(C(C)(C)C)cc3)[n+]3c2SCCC3)cc1`, with “inactive”.
As for `Cn1c(=O)c(Oc2ccc(F)cc2)c(O)c2ccccc21`, the outcome was inactive.
For the compound `O=C(Nc1nccs1)c1ccc(COc2ccc(Cl)cc2)o1`, the result was inactive.
As for `COc1cccc(COC(=O)CCNC(=O)c2ccc(Cl)cc2)c1OC`, the compound was classed as inactive.
Take `O=C(Oc1ccccc1)c1ccc(COC(=O)c2cnccn2)cc1`: the result was inactive.
Then `NC1=NC[C@H](Cc2ccccc2)N1CCCCC1CCCCC1`, with “inactive”; and `CCCC(=O)N1CCC(Cc2ccccc2)CC1`, with “inactive”.
On to `Cc1ccc(NC(C)C(=O)N/N=C/c2ccc([N+](=O)[O-])s2)cc1` (centres undefined), for which the outcome was inactive.
Take `COc1ccc(C(=O)CCN2CCCCCC2)cc1`: the call was inactive.
As for `CC(NC(=O)OCc1ccccc1)c1ccccc1` (centres undefined), the entry is “inactive”; as for `COc1ccc2cc(C(=O)C3CCCN(Cc4ccccn4)C3)ccc2c1` (centres undefined), “inactive”.
As for `Cc1ccc(NC(CC(=O)c2ccccc2)C(=O)O)cc1Cl` (centres undefined), the entry is “inactive”; as for `CC(CN1CCOCC1)OC(=O)c1ccc2c(c1)OCCO2` (centres undefined), “inactive”.
Regarding `CC(C)COc1ccc(C(=O)CCN2CCCCC2)cc1`, the compound was called inactive.
As to `CCOc1ccc(C(=O)CCN2CCCCCC2)cc1`, the compound was called inactive.
As for `CC(CN1CCOCC1)OC(=O)c1ccc(Br)cc1` (centres undefined), the compound was classed as inactive.
As to `CC(=O)c1cc2c(ccc3ccccc32)oc1=O`, the compound was called inactive.
On to `Cc1c([N+](=O)[O-])cnc(Sc2ccccc2)c1[N+](=O)[O-]`, for which the outcome was inactive.
Then `O=C(C/C=N\OCc1ccc([N+](=O)[O-])cc1)Nc1ccccc1`, with “inactive”; and `Cc1nnc(N/N=C/c2cccc(OCc3ccc(Cl)c(Cl)c3)c2)n1N`, with “inactive”; and `O=C(CN1CCC(NC(=O)c2cccc(F)c2)CC1)Nc1ccc(Br)cc1`, with “inactive”.
Turning to `COc1cccc(NC(=O)c2cnc(SC)nc2)c1`, the compound was called inactive.
As for `CCOC(=O)c1c(C)nc2c3ccccc3ccn12`, the entry is “inactive”; as for `COC(=O)c1ccc(N2CCN(CCNC(=O)Nc3ccc(OC)cc3)CC2)cc1`, “inactive”; as for `COC(=O)COc1ccc2c(=O)c(Oc3ccccc3)c(C)oc2c1`, “inactive”.
As for `O=C(CCN1CCCCCC1)c1ccccc1`, the outcome was inactive.
As for `O=C(CCSc1ccccc1)N1CCCC1`, the call was inactive.
With `Cc1ccc2nc(NC(=O)c3ccccn3)sc2c1`, the compound was called inactive.
Take `Cc1cnc(NC(=O)c2ccccn2)s1`: the call was inactive.
Consider `O=C(Nc1nccs1)c1ccccn1`, for which the outcome was inactive.
Consider `O=C(Nc1nc(-c2cc(F)ccc2F)cs1)c1ccccn1`, for which the compound was classed as inactive.
Take `CC1=C(/C=C/C(C)=N\NC(=O)c2ccncc2)C(C)(C)CCC1`: the compound was classed as inactive.
Regarding `O=C(COC(=O)COc1ccc(Nc2ccccc2)cc1)NCc1ccco1`, the call was inactive.
As for `O=C(COc1ccccc1)Nc1nnc(-c2ccc(Cl)cc2)o1`, the compound was called inactive.
With `CC(C)Cc1cc(C(=O)Nc2ccc(F)cc2F)no1`, the compound was classed as inactive.
As for `O=C(Nc1c(F)cc(F)cc1Br)c1cc(-c2ccccc2)on1`, the entry is “inactive”; as for `O=C(N/N=C\c1ccc([N+](=O)[O-])s1)C1COc2ccccc2O1` (centres undefined), “inactive”; as for `O=C(CCSc1nnc(-c2ccncc2)o1)Nc1cccc(Cl)c1`, “inactive”.
As for `CCn1ccc(C(=O)Nc2cccc(Cl)c2)n1`, the entry is “inactive”; as for `Cc1noc2ncnc(Sc3ccc(Br)cc3)c12`, “inactive”.
Regarding `O=c1cc(-c2ccccc2Cl)oc2c([N+](=O)[O-])c(O)cc(O)c12`, the compound was called inactive.
Then `CCOC(=O)c1ccc(NC2=CC(=O)C(=O)c3ccccc32)cc1`, with “inactive”; and `O=C1C=C(Nc2ccc(F)cc2)c2ccccc2C1=O`, with “inactive”; and `CCN(CC)S(=O)(=O)c1ccc(C(=O)OCn2nnc3ccccc3c2=O)cc1`, with “inactive”.
Then `O=c1cc(-c2ccccc2Cl)oc2ccc([N+](=O)[O-])c(O)c12`, with “inactive”; and `CCC/C(=N\NC(=O)c1ccco1)c1ccc(Cl)s1`, with “inactive”.
As for `CCCc1cc(C(=O)Nc2ccccc2SC)no1`, the entry is “inactive”; as for `Cc1ccc(C(=O)N/N=C\c2ccc([N+](=O)[O-])s2)cn1`, “inactive”.
Consider `Cc1cc(C(=O)N/N=C/c2ccc([N+](=O)[O-])s2)n[nH]1`, for which the call was inactive.
For `Cc1cc(C)n(CC(=O)N/N=C/c2ccc([N+](=O)[O-])s2)n1`, the compound was classed as inactive.
Take `O=c1oc(/C=C/c2ccc([N+](=O)[O-])s2)nc2ccccc12`: the outcome was inactive.
In the case of `CCOC(=O)c1cc(-c2csc(COc3ccccc3)n2)on1`, the compound was classed as inactive.
Then `O=C(N/N=C\C=C\c1ccco1)c1cncc(Br)c1`, with “inactive”; and `Cc1cc(C)n2nc(S(=O)(=O)Nc3c(Cl)cccc3Cl)nc2n1`, with “inactive”; and `CS(=O)(=O)Nc1cccc2cccnc12`, with “inactive”.
Regarding `O=C(OCc1nnc(-c2ccccc2)o1)c1cc([N+](=O)[O-])ccc1Cl`, the outcome was inactive.
In the case of `O=c1c2cc(Cl)ccc2nc(-c2ccccc2Cl)n1O`, the result was inactive.
Consider `CCOC(=O)c1ccc(COC(=O)c2ccc(-c3nnc(-c4ccccc4)o3)cc2)o1`, for which the call was inactive.
With `Cc1cc(OCCCCn2ccnc2)cc(C)c1Cl`, the compound was called inactive.
Take `O=C(c1ccc([N+](=O)[O-])cc1[N+](=O)[O-])N1CCc2ccccc21`: the compound was classed as inactive.
With `Cc1ccc(S(=O)(=O)CCC(=O)Nc2nc(-c3ccncc3)cs2)cc1`, the outcome was inactive.
Then `CC(/C=C/c1ccccc1F)=N\NC(=O)c1ccccc1`, with “inactive”; and `O=S1(=O)C=C(Sc2nc3cc(Cl)ccc3o2)c2ccccc21`, with “inactive”.
On to `O=C1c2ccccc2CC1Sc1nnc(-c2ccncc2)o1` (centres undefined), for which the compound was classed as inactive.
For `O=C(O)c1[nH]c(=O)[nH]c(=O)c1F`, the compound was classed as inactive.
For `CC1=NN(c2ccccc2)C(=O)C1C(=O)c1ccccc1` (centres undefined), the outcome was inactive.
Regarding `Nc1nc2ccccc2n1C(=O)c1ccc(F)cc1`, the result was inactive.
Then `CCC(=O)Nc1nc2ccccc2n1Cc1ccccc1`, with “inactive”.
As to `O=C(COc1ccccc1)NCCSCc1ccc(Cl)cc1`, the compound was classed as inactive.
Consider `C=CCc1ccc(OCC(O)CN2CCN(Cc3ccc(Cl)cc3)CC2)c(OC)c1` (centres undefined), for which the compound was classed as inactive.
As for `OC(COc1ccccc1Cl)CN1CCN(CC(O)COc2ccccc2Cl)CC1` (centres undefined), the entry is “inactive”; as for `O=C(Nc1ncc([N+](=O)[O-])s1)c1ccc2c(c1)OCO2`, “inactive”.
Regarding `O=C(OCc1ccc(Cl)c(Cl)c1)c1ccccn1`, the compound was called inactive.
As to `O=C(Nc1sc2c(c1C(=O)O)CCCCC2)c1ccccc1F`, the outcome was inactive.
In the case of `COc1cc2c(cc1OC)CN(C(=O)c1ccc([N+](=O)[O-])o1)CC2`, the outcome was inactive.
As for `O=C(c1ccc([N+](=O)[O-])o1)N1CCc2ccccc2C1`, the entry is “inactive”; as for `O=C(Nc1sc2c(c1C(=O)O)CCCC2)c1ccc(F)cc1`, “inactive”; as for `COc1ccccc1NC(=O)c1ccc([N+](=O)[O-])o1`, “inactive”.
Turning to `CCOC(=O)COc1ccc2c3c(c(=O)oc2c1C)CCC3`, the outcome was inactive.
Then `O=C(COC(=O)c1ccc(Cl)s1)c1ccc[nH]1`, with “inactive”; and `COc1ccccc1OCCNC(=O)c1cc([N+](=O)[O-])cc([N+](=O)[O-])c1`, with “inactive”.
As to `O=C(OCC(=O)N1CCN(c2ccccc2)CC1)c1ccc2ccccc2n1`, the call was inactive.
Then `O=C(OCC(=O)c1c[nH]c2ccccc12)c1ccc([N+](=O)[O-])s1`, with “inactive”; and `CCCCCC/C(=N/O)c1ccccn1`, with “inactive”; and `Cc1cccc2cc(C#N)c(NCCCn3ccnc3)nc12`, with “inactive”.
As for `c1ccc(-c2nc(NCCCn3ccnc3)c3ccccc3n2)cc1`, the compound was classed as inactive.
On to `CC(C)OC(=O)c1cc(C(=O)c2cc(Cl)ccc2O)coc1=N`, for which the call was inactive.
For the compound `O=C1NN(c2ccccc2)C(=O)/C1=C/c1ccc(Sc2ccc(Cl)cc2)o1`, the compound was called inactive.
Regarding `COC(=O)COc1ccc2c(-c3cccc([N+](=O)[O-])c3)cc(=O)oc2c1`, the call was inactive.
On to `Cc1cc(NC(=O)c2cc([N+](=O)[O-])cc([N+](=O)[O-])c2)no1`, for which the call was inactive.
Turning to `Cc1cc(C(=O)N/N=C/c2cccc(Cl)c2Cl)no1`, the outcome was inactive.
On to `NC(=O)N/N=C\c1cc(Br)ccc1O`, for which the compound was classed as inactive.
On to `C/C(=N\NC(=O)CCc1ccccc1)C1C(=O)c2ccccc2C1=O`, for which the result was inactive.
`O=C(CCc1ccccc1)NC1C2CC3CC(C2)CC1C3` (centres undefined): the outcome was inactive.
Then `CN1CC(=O)NC1=NC(=O)C12CC3CC(CC(C3)C1)C2`, with “inactive”; and `O=C(NNC(=O)c1cnccn1)c1ccc(Cl)c(Cl)c1`, with “inactive”; and `Cn1cnc([N+](=O)[O-])c1Sc1ccc(Br)cc1`, with “inactive”.
For `CCc1ccc(N2CCN(CCNC(=O)Nc3ccc(OC)cc3)CC2)cc1`, the compound was classed as inactive.
`O=c1c2c([N+](=O)[O-])cc([N+](=O)[O-])cc2nc2ccccn12`: the outcome was inactive.
Consider `O=C(OCc1cccc([N+](=O)[O-])c1)c1ccc2ccccc2n1`, for which the compound was called inactive.
As for `CCOC(=O)C(=O)NC12CC3CC(CC(C3)C1)C2`, the entry is “inactive”; as for `O=C(CCCOc1ccccc1)OCn1nnc2ccccc2c1=O`, “inactive”; as for `CCOc1ccc2ccccc2c1/C=N/NC(=O)c1ccncc1`, “inactive”.
As for `COc1ccc(NC(=O)Nc2ccc(O)c3ccccc23)cc1`, the compound was classed as inactive.
As for `CCS(=O)(=O)c1ncc(Cl)c(C(=O)Nc2ccc(S(=O)(=O)N(C)c3ccccc3)cc2)n1`, the entry is “inactive”; as for `CCOC(=O)c1c(NC(=O)COC(=O)c2ccccn2)sc2c1CCC2`, “inactive”.
On to `Clc1ccc(OCCOCCN2CCc3ccccc3C2)c(Cl)c1`, for which the outcome was inactive.
Regarding `CC(C)OC(=O)C(C)Oc1ccc(C(=O)NCCc2ccccc2)cc1` (centres undefined), the result was inactive.
As to `CC1(C)OC(c2ccccc2)=C/C(=C\C=N\NC(=O)c2ccncc2)O1`, the compound was called inactive.
As for `Cc1ccc2nc(N(CCCN(C)C)C(=O)c3ccc4c(c3)CCCC4)sc2c1`, the compound was called inactive.
Turning to `CN(C)CCC(=O)N1c2ccccc2Sc2ccc(Cl)cc21`, the outcome was inactive.
For the compound `CCc1ccc(OCC(=O)NNC(=O)c2cnccn2)c(Br)c1`, the outcome was inactive.
For the compound `O=C(N/N=C\c1ccc(Cl)s1)C1COc2ccccc2O1` (centres undefined), the result was inactive.
As for `Clc1ccc(N=c2ssnc2Cl)nc1`, the outcome was inactive.

The values above are taken from PubChem BioAssay AID489018 (Southern Research Specialized Biocontainment Screening …, 2010).
